G9a inh = qHTS Assay for Inhibitors of Histone Lysine Methyltransferase G9a; Histone-lysine N-methyltransferase EHMT2 (Homo sapiens), Q96KQ7; G9a H3K9 monomethylation, AlphaScreen, 2 h; Potency, µM (top dose mostly 102 µM), for inactives: at the top dose activity, negative = inhibition, actives largely listed as inhibitors; 350,000 compounds, 8.8% hits; AID 504332, 2011; also: potency is read from the fitted curve at half-maximal effect; % is scaled to controls: 0 for no effect and ±100 for the full control effect; nearly all actives have a fitted effect of over 75% in size
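Methyltransferase reactions run at room temperature for 2 h (20 nM enzyme, 500 nM biotin-H3K9 peptide, 20 uM SAM) after a 15 min compound preincubation; product detected by AlphaScreen beads and anti-H3K9me1 antibody.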
Six1-Eya2 inh = qHTS Assay for Inhibitors of the Six1/Eya2 Interaction; Homeobox protein SIX1 (Homo sapiens) + Protein phosphatase EYA2 (Homo sapiens), …; AlphaScreen GST-Six1/His-Eya2 binding, biochemical; stronger effect = lower value; activity change, % (no concentration beside the values); 360,000 compounds, 0.56% hits; in the data active = activity change below about -65%; inconclusive = mostly about -30% to -63%; also: % is scaled to controls: 0 for no effect and ±100 for the full control effect
Target sequence (O00167 whole entry, looked up): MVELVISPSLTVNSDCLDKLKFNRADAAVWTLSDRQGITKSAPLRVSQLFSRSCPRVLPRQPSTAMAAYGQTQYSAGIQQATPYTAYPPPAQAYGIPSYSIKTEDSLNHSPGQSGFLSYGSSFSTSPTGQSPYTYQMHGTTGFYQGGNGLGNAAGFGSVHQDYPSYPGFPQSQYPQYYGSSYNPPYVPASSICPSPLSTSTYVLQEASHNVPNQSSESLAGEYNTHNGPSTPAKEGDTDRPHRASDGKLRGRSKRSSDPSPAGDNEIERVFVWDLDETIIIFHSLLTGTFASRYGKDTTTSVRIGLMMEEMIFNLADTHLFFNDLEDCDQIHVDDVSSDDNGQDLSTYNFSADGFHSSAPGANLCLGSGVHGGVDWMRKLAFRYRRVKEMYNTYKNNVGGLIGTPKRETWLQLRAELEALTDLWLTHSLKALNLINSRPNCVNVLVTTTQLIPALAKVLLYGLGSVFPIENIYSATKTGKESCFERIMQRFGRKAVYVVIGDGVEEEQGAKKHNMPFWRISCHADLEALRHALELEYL
Target sequence (Q15475 whole entry, looked up): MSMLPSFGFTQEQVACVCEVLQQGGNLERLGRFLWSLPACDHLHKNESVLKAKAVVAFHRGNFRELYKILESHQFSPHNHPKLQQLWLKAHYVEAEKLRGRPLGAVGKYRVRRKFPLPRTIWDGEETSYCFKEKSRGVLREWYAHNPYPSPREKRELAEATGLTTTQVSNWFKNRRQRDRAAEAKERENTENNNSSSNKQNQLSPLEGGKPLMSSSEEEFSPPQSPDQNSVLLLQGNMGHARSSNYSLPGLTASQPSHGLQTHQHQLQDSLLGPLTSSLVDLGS
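AlphaScreen with GST-Six1 and His-Eya2 (5X mix: 250 nM and 500 nM), glutathione donor and nickel acceptor beads; buffer 50 mM Tris pH 8.0, 300 mM NaCl, 1 mM TCEP; 1 h at 37 C in the dark.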
BAZ2B inh = qHTS Assay for Inhibitors of BAZ2B | Bromodomain adjacent to zinc finger domain protein 2B (Homo sapiens), Q9UIF8 | AlphaScreen BAZ2B-H3K14Ac peptide displacement | Potency, µM (titrated, usually from 114 µM), for inactives: at the top dose activity change, negative = inhibition, hits mostly inhibitors | 360,000 compounds, 4.4% hits | AID 504333, 2011; also: potency is read from the fitted curve at half-maximal effect; % is scaled to controls: 0 for no effect and ±100 for the full control effect; nearly all actives have a fitted effect of over 60% in size
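BAZ2B (50 nM) with biotin-H3(5-23)K14Ac peptide (50 nM) in PBS pH 7.4, 0.01% Tween-20, preformed 30 min, then compound 30 min at room temperature; top concentration 110uM. AlphaScreen streptavidin donor/nickel chelate acceptor beads (10 ug/mL final), 20 min dark, signal read.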
CtBP-E1A inh = qHTS Assay for Inhibitors of the CtBP/E1A Interaction; CtBP / adenovirus E1A interaction (AlphaScreen); AlphaScreen GST-E1A/His-CtBP binding, 1536-well; stronger effect = lower value; activity change, % (concentration not given with the values); 340,000 compounds, 0.49% hits; AID 651724, 2012; in the data active = activity change below about -65%; inconclusive = mostly about -30% to -63%; also: % is scaled to controls: 0 for no effect and ±100 for the full control effect
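In 5 uL wells, 23 nL compound meets equimolar GST-E1A and His-CtBP (5X stock 125 nM each) for 2 h, 37 °C. Beads (5X, 50 ug/mL) then 1 h, 37 °C, dark.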
JMJD2A Tudor = qHTS Assay for Inhibitors of JMJD2A-Tudor Domain; Lysine-specific demethylase 4A (Homo sapiens), O75164; Potency, µM (series often up to 114 µM), without a hit: top-dose activity change, negative = inhibition, actives largely listed as inhibitors; 390,000 compounds, 4.4% hits; AlphaScreen JMJD2A-Tudor / H3K4me3 peptide binding; AID 504339, 2011; also: potency is read from the fitted curve at half-maximal effect; % is scaled to controls: 0 for no effect and ±100 for the full control effect; nearly all actives have a fitted effect of over 50% in size
HP1b binding inh = HTS for Inhibitors of HP1-beta Chromodomain Interactions with Methylated Histone Tails. Chromobox protein homolog 1 (Homo sapiens), P83916. AlphaScreen HP1-beta / biotin-H3K9me3 peptide binding. Potency, µM (doses to about 114 µM), for inactives: at the top dose activity change, negative = inhibition, actives largely listed as inhibitors. 390,000 compounds, 0.56% hits; also: potency is read from the fitted curve at half-maximal effect; nearly all actives have a fitted effect of over 70% in size
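HP1-beta protein (50 nM final) preincubated 30 min at room temperature with biotinylated H3(1-18)K9me3 peptide (50 nM) in PBS pH 7.4, 0.01% Tween-20, then compound added for 30 min. AlphaScreen streptavidin donor/nickel chelate acceptor beads (10 ug/mL final), 30 min dark, luminescence read.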
* marks the source's active call; other numbers are inactive results; [ ] = another dose, or the depositor's remark. Most compounds without a hit are left out; they make up all but 10% or so of the library. Unless noted, calls follow the shape of the dose curve; as a rule, active = well fitted inhibition curve with a large enough effect; inconclusive = small, poorly fitted or top-dose-only effect; inactive = no such curve, though single readings can be large or run the other way.

`O=C(OC(c1ccccc1)c1nccc2ccccc12)c1cc([N+](=O)[O-])cc([N+](=O)[O-])c1` (centres undefined) gave G9a inh 10µM*, Six1-Eya2 inh inconclusive, BAZ2B inh inconclusive, CtBP-E1A inh inconclusive, JMJD2A Tudor inconclusive and HP1b binding inh inconclusive.
Cc1ccc(S(=O)(=O)NCCC(=O)Oc2ccc3ccc(=O)oc3c2)cc1 was read as G9a inh 10.8%[59 µM], Six1-Eya2 inh -2.2, BAZ2B inh -3.4%, CtBP-E1A inh -10.9, JMJD2A Tudor -16.0% and HP1b binding inh 8.5%.
For COCCCNC(=S)NNC(=O)c1csc(C)n1 the results were G9a inh 23.0%, Six1-Eya2 inh -78.4*, BAZ2B inh 79.4µM*, JMJD2A Tudor -31.9% and HP1b binding inh 63.8%.
`Cc1ccc(-n2nc(C)c3c2OC(N)=C(C#N)C3c2ccco2)cc1` (centres undefined) gave G9a inh inconclusive, Six1-Eya2 inh -0.6, BAZ2B inh 17.8µM*, CtBP-E1A inh -22.6, JMJD2A Tudor 56.2µM* and HP1b binding inh 44.7µM*.
`Clc1ccc(CN2CCc3nc(Nc4ccc5c(c4)OCCO5)ncc3C2)cc1` gave G9a inh -29.2%[12.7 µM], BAZ2B inh 17.8µM*, JMJD2A Tudor 28.2µM* and HP1b binding inh -21.9%.
`CC(C)(C)n1cnc2cc(NCc3ccccc3O)ccc21` gave G9a inh -7.4%, Six1-Eya2 inh -6.4, BAZ2B inh inconclusive, CtBP-E1A inh -19.4, JMJD2A Tudor -35.3% and HP1b binding inh -12.1%.
`Cc1nc2ncnn2c(N2CCN(C(=O)Cc3cccs3)CC2)c1C` gave G9a inh -25.2%[59 µM], Six1-Eya2 inh -3.4, BAZ2B inh 50.1µM*, CtBP-E1A inh -3.7, JMJD2A Tudor inconclusive and HP1b binding inh -12.7%.
For CC(=O)c1cccc(NC(=O)N2C3CCC2CC(NC(=O)Nc2ccccc2)C3)c1 (centres undefined) the results were Six1-Eya2 inh -3.0, BAZ2B inh -5.9%, JMJD2A Tudor -10.5% and HP1b binding inh 26.4%.
`O=C(O)CCn1c(SCc2cccc3ccccc23)nc2ccccc21` gave G9a inh 14.1µM*, Six1-Eya2 inh -2.0, BAZ2B inh -5.0%, CtBP-E1A inh 2.6, JMJD2A Tudor -15.4% and HP1b binding inh 32.7%.
Screening O=c1c(O)c(-c2ccc(O)c(O)c2)oc2cc(O)ccc12 returned Six1-Eya2 inh inconclusive, CtBP-E1A inh -74.2*, JMJD2A Tudor -7.5% and HP1b binding inh 27.4%.
For COCCNc1ccnc(-c2ccccc2C)n1 the results were G9a inh 0.3%[0.501 µM].
`Cn1c(SCC(=O)N2CCN(c3ccccc3)CC2)nnc1-c1ccccc1` gave G9a inh 50.1µM*, Six1-Eya2 inh -3.6, BAZ2B inh -19.6%, CtBP-E1A inh -0.8, JMJD2A Tudor -8.3% and HP1b binding inh 21.2%.
NC(CSC(c1ccccc1)(c1ccccc1)c1cccc2ccccc12)C(=O)O (centres undefined) was read as Six1-Eya2 inh -11.3, CtBP-E1A inh -16.4, JMJD2A Tudor 56.2µM* and HP1b binding inh inconclusive.
For O=C(COc1ccc(Br)cc1)N(Cc1nnc(-c2ccccc2Cl)o1)C1CC1 the results were Six1-Eya2 inh 0.0 and CtBP-E1A inh -2.7.
For O=C(CSc1nc2ccsc2c(=O)n1CC1CCC(C(=O)O)CC1)c1ccc(Cl)cc1 (centres undefined) the results were G9a inh 56.2µM*, Six1-Eya2 inh -26.9, CtBP-E1A inh 13.2, JMJD2A Tudor 79.4µM* and HP1b binding inh -19.1%.
`C=Cc1nc(Nc2cc(F)cc(F)c2)nc(NC2CCCC2)n1` gave JMJD2A Tudor -15.1%.
For COc1ccc(C2SCCN2C(=S)Nc2ccc(F)cc2)cc1 (centres undefined) the results were G9a inh 39.8µM*, Six1-Eya2 inh -7.6, BAZ2B inh 4.6%, CtBP-E1A inh 2.8, JMJD2A Tudor 2.8%[57.1 µM] and HP1b binding inh -14.3%.
CCOC(=O)c1ccc(N=c2ssnc2Cl)cc1 was read as G9a inh 1.78µM*, Six1-Eya2 inh -0.3, BAZ2B inh 28.2µM*, CtBP-E1A inh -3.4, JMJD2A Tudor 14.1µM* and HP1b binding inh 7.94µM*.
`CCC(CC)c1nnc(NC(=O)C2CC(=O)N(CCc3ccc(F)cc3)C2)s1` (centres undefined) gave G9a inh 3.16µM*, Six1-Eya2 inh -8.2, BAZ2B inh inconclusive, CtBP-E1A inh 3.1, JMJD2A Tudor -19.2% and HP1b binding inh inconclusive.
`CC(C)(C)c1ccc(CCC2OCC(C[N+]3(C)CCOCC3)O2)cc1` (centres undefined) gave G9a inh 50.1µM*, Six1-Eya2 inh 1.6, BAZ2B inh -19.4%, CtBP-E1A inh 6.3, JMJD2A Tudor inconclusive and HP1b binding inh -5.5%.
For CCCOc1ccc(S(=O)(=O)N2C(=O)CC(=O)N(Cc3ccc(OCC)cc3)C2=O)cc1 the results were G9a inh -17.6%, Six1-Eya2 inh 3.2, BAZ2B inh -24.2%, CtBP-E1A inh 2.0, JMJD2A Tudor -12.8% and HP1b binding inh 4.7%.
Screening C(=NNc1ccc2ccccc2n1)c1ccccn1 returned Six1-Eya2 inh -69.0* and CtBP-E1A inh -69.0*.
For O=C(/C=C/c1ccco1)Nc1nc(-c2ccccn2)cs1 the results were G9a inh 22.4µM*, Six1-Eya2 inh -73.9*, BAZ2B inh 28.2µM*, JMJD2A Tudor 50.1µM* and HP1b binding inh 44.7µM*.
`O=C(O)c1ccc(/C=N/Nc2cccc(C(F)(F)F)c2)cc1` gave G9a inh inconclusive, Six1-Eya2 inh -6.3, BAZ2B inh inconclusive, CtBP-E1A inh 9.2, JMJD2A Tudor -23.1% and HP1b binding inh 4.7%.
`OC[C@@H]1CC[C@@H](Cc2ccc(-c3ccccc3)cc2)O1` gave Six1-Eya2 inh 3.0, CtBP-E1A inh 3.0, JMJD2A Tudor -17.8% and HP1b binding inh 17.5%.
